Results filed as inconclusive are left out. Unless noted, calls follow the shape of the dose curve; as a rule, active = well fitted curve in either direction with a large enough effect (not every such curve was filed as active); inconclusive = small, poorly fitted or top-dose-only effect, or another doubt; inactive = flat fitted curve, though single readings scatter.
Tests used:
[1] = AP1 Signaling Pathway (AID 357); details: ME-180 AP-1-bla reporter, EGF-induced, beta-lactamase ratio, 5 h; at 17.2 µM (top of the series) unless noted; also: % is scaled to controls: 0 for no effect and ±100 for the full control effect
Procedure, shortened: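 ME-180 cells with beta-lactamase reporter under AP-1 response element, stimulated with EC50 EGF; compounds tested in titration series, 5 h at 37 °C. CCF4 substrate added 2.5 h at room temperature; 460/530 nm emission ratio gave %activity and AC50.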

[2] = NFAT Signaling Pathway (AID 444); details: Jurkat NFAT-bla M1, carbachol, beta-lactamase ratio, 5 h; at 17.2 µM (top of the series) unless noted;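 also: carbachol stimulus at about its EC50 of 1 µM final; % is scaled to controls: 0 for no effect and ±100 for the full control effect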
Procedure, shortened: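 Jurkat cells carrying an NFAT-driven β-lactamase reporter and co-transfected muscarinic M1 receptor were treated with compound plus carbachol (1 uM final, an EC50 level) for 5 h at 37 °C. CCF4 loading followed for 1 h at RT; 460/530 nm ratio gave %activity.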

[3] = Stat Signaling Pathway (AID 446); details: ME-180 (cervical carcinoma) SIE beta-lactamase reporter, IL-6 stimulated, 5 h; at 17.2 µM (top of the series) unless noted;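 also: ME-180 cervical cancer cells given 40 pM IL-6 alongside compound; SIE-controlled beta-lactamase reporter measured as 460/530 nm FRET emission ratio; % is scaled to controls: 0 for no effect and ±100 for the full control effect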
Procedure, shortened: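 Overnight-plated ME-180 cells bearing a STAT Inducible Element beta-lactamase reporter; 5 h co-exposure to compound and 40 pM IL-6; values normalized to 300 pM IL-6 and 125 nM JAK inhibitor controls.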

[4] = target: Glucocorticoid receptor (Homo sapiens) (UniProt P04150); assay: GR-GFP Redistribution (AID 450;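 active = compounds whose dose series gives a full or clear partial fitted curve of increased nuclear translocation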; also: potency is read from the fitted curve at half-maximal effect)
Chain of Glucocorticoid receptor (Homo sapiens) (P04150 whole entry, looked up): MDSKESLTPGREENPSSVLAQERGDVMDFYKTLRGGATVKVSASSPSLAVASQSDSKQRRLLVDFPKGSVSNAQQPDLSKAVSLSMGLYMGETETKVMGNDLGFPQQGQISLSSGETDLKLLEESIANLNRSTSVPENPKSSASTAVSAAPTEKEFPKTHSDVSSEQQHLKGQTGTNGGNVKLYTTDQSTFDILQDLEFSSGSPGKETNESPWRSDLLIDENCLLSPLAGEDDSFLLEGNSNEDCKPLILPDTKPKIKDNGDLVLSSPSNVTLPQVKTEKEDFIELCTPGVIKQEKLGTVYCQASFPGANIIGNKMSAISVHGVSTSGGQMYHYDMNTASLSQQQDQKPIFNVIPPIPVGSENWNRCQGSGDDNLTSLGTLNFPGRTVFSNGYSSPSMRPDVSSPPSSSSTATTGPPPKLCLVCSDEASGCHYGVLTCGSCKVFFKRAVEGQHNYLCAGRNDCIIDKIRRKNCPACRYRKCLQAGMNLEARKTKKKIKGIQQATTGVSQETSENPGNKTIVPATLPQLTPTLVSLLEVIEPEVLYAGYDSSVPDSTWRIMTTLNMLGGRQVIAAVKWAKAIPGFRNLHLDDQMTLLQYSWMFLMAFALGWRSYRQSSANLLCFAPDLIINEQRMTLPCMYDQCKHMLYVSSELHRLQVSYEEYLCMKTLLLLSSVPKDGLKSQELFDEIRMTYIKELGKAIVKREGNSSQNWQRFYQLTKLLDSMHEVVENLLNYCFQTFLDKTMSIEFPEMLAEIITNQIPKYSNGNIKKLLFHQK

CCN(CC)CCNC(=O)c1c(C)oc2cc(Br)c(OC)cc12
inactive: activity change, negative = inhibition [1] 29.7% | activity change, negative = inhibition [2] -19.9% | activity, negative = inhibition [3] -1.1% | Potency [4] > 20.6 µM

CC1(C)CNC(=O)c2sc(N3CCOCC3)nc2C1
inactive: activity change, negative = inhibition [1] -10.8% | activity change, negative = inhibition [2] 26.7% | activity, negative = inhibition [3] 3.19% | Potency [4] > 20.6 µM

CSC1=C(C#N)C(c2ccc(C)s2)CC(=O)N1 (centres undefined)
inactive: activity change, negative = inhibition [1] -7.45% | activity change, negative = inhibition [2] -2.53% | activity, negative = inhibition [3] 7.78% | Potency [4] > 20.6 µM

Cc1cc(=O)oc(C)c1C(=O)NC1CC(C)(C)NC(C)(C)C1
inactive: activity change, negative = inhibition [1] -2.44% | activity change, negative = inhibition [2] -3.93% | activity, negative = inhibition [3] 0.837% | Potency [4] > 20.6 µM

CC1(C)Cc2c(c(-c3ccccc3Cl)[nH]c(=O)c2C#N)CO1
inactive: activity change, negative = inhibition [1] 13% | activity change, negative = inhibition [2] -5.06% | activity, negative = inhibition [3] 2.62% | Potency [4] > 20.6 µM

O=C(C/C(=N/O)c1ccccc1O)C(F)F
inactive: activity change, negative = inhibition [1] 15.8% | activity change, negative = inhibition [2] 0.0588% | activity, negative = inhibition [3] 3.52% | Potency [4] > 20.6 µM

CN(C)c1nc2sc3c(c2c(=O)n1C)CC(C)(C)OC3
inactive: activity change, negative = inhibition [1] -6.89% | activity change, negative = inhibition [2] -2.36% | activity, negative = inhibition [3] 10.9% | Potency [4] > 20.6 µM

C[N+](C)(C)CCOP(=O)([O-])OC[C@H](O)CO
inactive: activity change, negative = inhibition [1] 9.55% | activity change, negative = inhibition [2] 0.0397% | activity, negative = inhibition [3] -1.98% | Potency [4] > 20.6 µM

CCOC(=O)C1CCCN(c2nc3ccccc3nc2C(C#N)C(=O)OC(C)COC)C1 (centres undefined)
inactive: activity change, negative = inhibition [1] -5.69% | activity change, negative = inhibition [2] -5.6% | activity, negative = inhibition [3] -14.5% | Potency [4] > 20.6 µM

CS(=O)(=O)CCC(C(=O)n1nnc2ccccc21)N1C(=O)c2ccccc2C1=O (centres undefined)
inactive: activity change, negative = inhibition [1] -2.33% | activity change, negative = inhibition [2] -13.1% | activity, negative = inhibition [3] -20.7% | Potency [4] > 20.6 µM

O=C1CC(NCc2ccc3c(c2)OCO3)C(=O)N1Cc1ccc2c(c1)OCO2 (centres undefined)
inactive: activity change, negative = inhibition [1] -14.2% | activity change, negative = inhibition [2] 15.6% | activity, negative = inhibition [3] -1.08% | Potency [4] > 20.6 µM

Cc1cc(OCC(=O)Nc2ccc3oc(-c4ccncc4)nc3c2)ccc1Cl
inactive: activity change, negative = inhibition [1] -4.67% | activity change, negative = inhibition [2] 16.6% | activity, negative = inhibition [3] 3.21% | Potency [4] > 20.6 µM

CC(C)CN1C(=O)NC(NC(=O)c2cccnc2)(C(F)(F)F)C1=O (centres undefined)
inactive: activity change, negative = inhibition [1] -6.13% | activity change, negative = inhibition [2] 3.51% | activity, negative = inhibition [3] -1.02% | Potency [4] > 20.6 µM

CCC1(C)Cc2c(sc(NC(=O)CCC(=O)O)c2C#N)CO1 (centres undefined)
inactive: activity change, negative = inhibition [1] 4.06% | activity change, negative = inhibition [2] 0.708% | activity, negative = inhibition [3] 9.62% | Potency [4] > 20.6 µM

CCOc1ccc2c(c1)n([O-])c1c([n+]2=O)CCCC1
inactive: activity change, negative = inhibition [1] 9.01% | activity change, negative = inhibition [2] -13% | activity, negative = inhibition [3] 1.7% | Potency [4] > 20.6 µM

CC(=O)C1=C(O)C(=O)N(c2ccc(S(N)(=O)=O)cc2)C1c1ccccc1F (centres undefined)
inactive: activity change, negative = inhibition [1] -4.17% | activity change, negative = inhibition [2] 5.76% | activity, negative = inhibition [3] -0.593% | Potency [4] > 20.6 µM

Cc1nc(=O)c(-c2ccccc2)c(C)n1-c1ccc(S(N)(=O)=O)cc1
inactive: activity change, negative = inhibition [1] 7.15% | activity change, negative = inhibition [2] -1.07% | activity, negative = inhibition [3] 7.76% | Potency [4] > 20.6 µM

CCOc1ccc(-c2nc(C#N)c(NCC(C)C)o2)cc1
inactive: activity change, negative = inhibition [1] -22.8% | activity change, negative = inhibition [2] -3.57% | activity, negative = inhibition [3] -7.96% | Potency [4] > 20.6 µM

Fc1cnc(N2CCOCC2)nc1NCc1ccccc1
inactive: activity change, negative = inhibition [1] 10.9% | activity change, negative = inhibition [2] -3.23% | activity, negative = inhibition [3] -8.43% | Potency [4] > 20.6 µM

Cc1ccc(C(=O)C2=C(O)C(=O)N(c3ncccn3)C2c2ccc(Cl)cc2)o1 (centres undefined)
inactive: activity change, negative = inhibition [1] -14% | activity change, negative = inhibition [2] 23% | activity, negative = inhibition [3] -10.8% | Potency [4] > 20.6 µM

CCCCc1[nH]c(=O)c(C#N)c2c1CSC(C)(C)C2
inactive: activity change, negative = inhibition [1] 15.5% | activity change, negative = inhibition [2] -2.98% | activity, negative = inhibition [3] 3.1% | Potency [4] > 20.6 µM

CCCCNC(=O)N1CCOCCOCCN(C(=O)NCCCC)CCOCCOCC1
inactive: activity change, negative = inhibition [1] 3.89% | activity change, negative = inhibition [2] 5.69% | activity, negative = inhibition [3] -1.16% | Potency [4] > 20.6 µM

COCCNc1ncnc2c1cnn2-c1ccc(Cl)cc1
inactive: activity change, negative = inhibition [1] -9.71% | activity change, negative = inhibition [2] -10.4% | activity, negative = inhibition [3] 2.93% | Potency [4] > 20.6 µM

COc1ccccc1N1CCN(CCOc2c(OC)cccc2OC)CC1
inactive: activity change, negative = inhibition [1] 12.4% | activity change, negative = inhibition [2] 12.8% | activity, negative = inhibition [3] 2.04% | Potency [4] > 20.6 µM

CCOc1ccc(C2CC(c3ccccc3)Nc3nc(N)nn32)cc1 (centres undefined)
inactive: activity change, negative = inhibition [1] -4.28% | activity change, negative = inhibition [2] 6.92% | activity, negative = inhibition [3] -1.31% | Potency [4] > 20.6 µM

CC(C(=O)N(C)C)N(C#N)c1nc(N(C)C)nc(N(C)C)n1 (centres undefined)
inactive: activity change, negative = inhibition [1] 1.24% | activity change, negative = inhibition [2] 2.25% | activity, negative = inhibition [3] -6.97% | Potency [4] > 20.6 µM

Source: PubChem BioAssay (NCATS)
